NIH3T3 tox – cytotoxic compounds in NIH 3T3 cells | NIH 3T3 viability, CellTiter-Glo ATP luminescence, 48-72 h | 4.3% of 94,000 active | AID 1345082 | Potency, µM (titrated, usually from 96.7 µM), hits mostly inhibitors; also: nearly all actives have a fitted effect of over 55% in size
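Viability of NIH 3T3 cells after 48 or 72 hr compound treatment at 37 °C was assessed by CellTiter-Glo, with luminescence imaged following a 10 min room-temperature step.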
FLuc inh – blocks purified firefly luciferase enzyme activity. P08659. purified P. pyralis luciferase, luminescence, biochemical. Potency, µM (titrated, usually from 115 µM), actives largely listed as inhibitors. 2.5% of 76,000 active; also: nearly all actives have a fitted effect of over 65% in size
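Biochemical qHTS: compound (6-point titration) added to 10uM D-luciferin plus 10uM ATP in Tris acetate pH 7.5 buffer with Mg, Tween-20 and BSA, then purified enzyme at 10nM; light output imaged.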
GPT2 inhibitor – inhibitors of human GPT2 alanine aminotransferase; Q8TD30; Recombinant GPT2, coupled pyruvate oxidase/HRP Amplex Red fluorescence; Potency, µM (doses to about 57.7 µM), actives largely listed as inhibitors; 0.25% of 100,000 active; AID 1671188; also: nearly all actives have a fitted effect of over 60% in size
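Recombinant GPT2 (10ng/uL) with 250uM a-KG and 2mM L-alanine, 30 min at room temperature, in HEPES pH 7.5 buffer. Pyruvate detected by pyruvate oxidase/HRP/Amplex Red fluorescence after 30 min in the dark; AOA (50uM) as positive control.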
HEK cytotox – kills HEK 293 cells. HEK 293 viability, ATP luminescence (CellTiter-Glo), 48-72 h. Potency, µM (top dose mostly 115 µM), most hits filed as inhibitors. 6.6% of 94,000 active. AID 1345083; also: nearly all actives have a fitted effect of over 60% in size
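Pintool-delivered compounds were incubated with HEK 293 cells (250 cells/well) at 37 degree Celsius for 48 or 72 hr. ATP-dependent luminescence (CellTiter-Glo) then reported remaining viable cells.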
NPR1 antag – blocks ANP-stimulated signaling of human Npr1 receptor; HEK293 hNpr1 GloSensor cGMP, ANP-stimulated luminescence; AID 1347048; Potency, µM (top dose mostly 46.3 µM), usual class: inhibitors; 1.6% of 76,000 active; calls by dose curve; also: nearly all actives have a fitted effect of over 60% in size
Target sequence (P16066 whole entry, looked up): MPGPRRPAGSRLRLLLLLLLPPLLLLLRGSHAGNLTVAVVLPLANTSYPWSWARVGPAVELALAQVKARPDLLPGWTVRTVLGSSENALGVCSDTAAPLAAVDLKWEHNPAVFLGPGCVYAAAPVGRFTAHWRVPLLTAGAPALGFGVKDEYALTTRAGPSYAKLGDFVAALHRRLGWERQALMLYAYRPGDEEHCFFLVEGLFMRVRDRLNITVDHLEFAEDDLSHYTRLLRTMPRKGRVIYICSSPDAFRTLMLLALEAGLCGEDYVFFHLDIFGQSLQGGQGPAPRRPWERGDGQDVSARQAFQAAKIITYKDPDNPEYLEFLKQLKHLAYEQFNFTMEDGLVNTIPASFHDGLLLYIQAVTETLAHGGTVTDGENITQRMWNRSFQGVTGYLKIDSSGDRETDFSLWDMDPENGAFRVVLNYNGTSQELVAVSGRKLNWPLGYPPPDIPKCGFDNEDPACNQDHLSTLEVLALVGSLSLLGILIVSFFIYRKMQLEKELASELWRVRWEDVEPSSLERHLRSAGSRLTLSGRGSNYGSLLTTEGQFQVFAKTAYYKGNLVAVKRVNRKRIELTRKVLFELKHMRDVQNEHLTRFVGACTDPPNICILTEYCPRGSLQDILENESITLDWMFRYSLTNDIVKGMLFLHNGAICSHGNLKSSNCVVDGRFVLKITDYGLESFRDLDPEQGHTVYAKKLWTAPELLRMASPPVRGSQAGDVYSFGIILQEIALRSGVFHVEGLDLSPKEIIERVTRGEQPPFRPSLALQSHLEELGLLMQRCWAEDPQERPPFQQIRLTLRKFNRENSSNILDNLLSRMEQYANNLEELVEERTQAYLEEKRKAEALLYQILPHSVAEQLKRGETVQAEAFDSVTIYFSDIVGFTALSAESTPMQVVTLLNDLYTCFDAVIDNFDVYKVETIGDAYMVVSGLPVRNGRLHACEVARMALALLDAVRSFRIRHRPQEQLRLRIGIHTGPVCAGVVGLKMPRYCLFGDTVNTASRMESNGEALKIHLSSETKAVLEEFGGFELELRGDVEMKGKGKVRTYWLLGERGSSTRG
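HEK293 cells stably expressing human Npr1 and cGMP GloSensor pGS-40F, loaded 2 h with 2% GloSensor reagent, given compound 30 min at room temperature. Luminescence read before and 20 min after 0.1 nM hNppA.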
Large screens that a line does not name were inactive. Rows were chosen to be rich in hits. Some 10% of all compounds tested hit in one or more screens of this group. Unless noted, calls follow the shape of the dose curve; as a rule, active = well fitted curve in the direction sought with a large enough effect; inconclusive = small, poorly fitted or top-dose-only effect, or another doubt; inactive = no such curve, though single readings can be large; an effect the other way counts as inactive or inconclusive.

C[S+](=O)([O-])N1CCC(Cn2ccc3c(N4CCOCC4)nc(-c4cccc(C(N)=O)c4)cc32)CC1	NIH3T3 tox inconclusive
Cc1nn(-c2ccccc2)c2c1C(C)N(C1CCN(C(=O)NC(C)C)C1)C2=O (centres undefined)	NIH3T3 tox inconclusive (no result: FLuc inh, GPT2 inhibitor, NPR1 antag)
CCOc1cc(=O)n2c(c1C(=O)Nc1ccc(OC)cc1OC)CCCC2	NIH3T3 tox inconclusive, GPT2 inhibitor inconclusive, HEK cytotox inconclusive
CCc1ccc(NC(=O)Cn2c(N3CCC(C)CC3)nc(C)cc2=O)cc1	NIH3T3 tox inconclusive, HEK cytotox 44.7µM, NPR1 antag inconclusive
O=C(C1CCCC1)N1CC2(CCN(Cc3ccccn3)CC2)Cc2ccccc21	NIH3T3 tox inconclusive, HEK cytotox 100µM (no result: FLuc inh, NPR1 antag)
O=C(CCCc1ccccc1)N1CCCC1c1nc(C2CCOCC2)no1 (centres undefined)	HEK cytotox inconclusive
CCCn1ncc(CN2CC[C@H](N3CCN(C)CC3)[C@H](CCC(=O)O)C2)c1C	none
COc1ccc2[nH]c3c(c2c1)CCNC31CCN(C(=O)C2CCOCC2)CC1	none
Clc1ccccc1C1(c2ccnc(C3CCCC3)n2)CCNCC1	NIH3T3 tox 32µM, HEK cytotox inconclusive
CCOC(=O)C1(Cc2ccccc2C)CCCN(C(=O)c2cc[n+]([O-])cc2)C1 (centres undefined)	none
O[C@@H]1C[C@@H](c2nc(-c3ccccn3)no2)N(Cc2cccs2)C1	FLuc inh 35µM, HEK cytotox inconclusive
Cc1ccc(C(=O)NC2CCN(c3cc(-c4ccccc4)[nH]n3)CC2)cc1F	NIH3T3 tox 35.5µM, HEK cytotox inconclusive
CC1Oc2ccc(NC(=O)Cc3ccccc3)cc2CN(Cc2ccc(F)cc2)C1=O (centres undefined)	NIH3T3 tox inconclusive, GPT2 inhibitor inconclusive, HEK cytotox 45µM, NPR1 antag inconclusive
COc1cccc(NC(=O)Cn2c(N3CCC(C)CC3)nc(C)cc2=O)c1	HEK cytotox inconclusive, NPR1 antag inconclusive
Fc1ccc(-c2cnc3n2C[C@H](CNCC2CCCCC2)OC3)cc1	NIH3T3 tox inconclusive, HEK cytotox inconclusive
Cc1ccc(-c2ccccc2CN2CCC(C(=O)N3CCOCC3)CC2)cc1Cl	NIH3T3 tox inconclusive, HEK cytotox 79µM (no result: FLuc inh, NPR1 antag)
O=C(C1CC1)N1CCCC(Cc2noc(-c3ccccc3)n2)C1 (centres undefined)	NIH3T3 tox inconclusive, FLuc inh inconclusive, HEK cytotox inconclusive
O=C(Cc1ccccc1)N1CCC(c2noc(COc3ccc(F)cc3)n2)CC1	NIH3T3 tox inconclusive, GPT2 inhibitor inconclusive, HEK cytotox 45µM (no result: FLuc inh, NPR1 antag)
C[C@H](O)c1onc(-c2ccc(F)cc2)c1C(=O)NC1CCCC1	none
CCCCc1ccc(NC(=O)CN2C(=O)NC(c3ccc(C)cc3)C3=C2COC3=O)cc1 (centres undefined)	NIH3T3 tox inconclusive, HEK cytotox 45µM
COc1ccc(Nc2ccnc(N3CCC(NC(=O)Nc4ccc(Cl)cc4)CC3)n2)cc1	NIH3T3 tox 32µM, HEK cytotox 20µM (no result: FLuc inh, NPR1 antag)
c1ccc(CN2CCC(Oc3cnc4c(ccn4-c4cncnc4)c3)CC2)cc1	NIH3T3 tox inconclusive, HEK cytotox 100µM
O=C(c1ccc(C(F)(F)F)cc1)N1CCC2(CC1)COc1ccccc1NC2=O	NIH3T3 tox inconclusive, HEK cytotox 79µM
O=C(NC1CCN(c2cc(-c3ccc(Cl)cc3)[nH]n2)C1)c1ccccc1Br (centres undefined)	NIH3T3 tox 35µM, HEK cytotox 28µM, NPR1 antag inconclusive
COc1cc(CNC(=O)[C@H]2CCC[C@H]2NC(=O)c2ccc(OC)nc2)cc(OC)c1	none
Cc1cc(C)nc(N2CCC(COc3ccc4c(cnn4CCC(=O)O)c3)CC2)n1	HEK cytotox inconclusive
Cc1noc2c(N3CCNC(=O)C3)cc(-c3cccc(C(F)(F)F)c3)nc12	NIH3T3 tox inconclusive, HEK cytotox inconclusive
CC1=NS(=O)(=O)N(Cc2ccccc2)C=C1C(=O)OCc1noc(C2CCCC2)n1	NIH3T3 tox inconclusive, HEK cytotox inconclusive
COCC(=O)NC1CCCN(c2ccc3nnc(C4CC4)n3n2)C1 (centres undefined)	none (no result: FLuc inh, GPT2 inhibitor, NPR1 antag)
CC(C)(C)c1ccc(-c2cc(C[C@H]3CNCC[C@H]3CC(=O)N3CCOCC3)no2)cc1	NIH3T3 tox inconclusive, HEK cytotox 25µM
Cc1noc(-c2ccc(C(C)(C)C)cc2)c1C(=O)NCc1cc(F)cc(F)c1	HEK cytotox inconclusive
CNC(=O)Nc1cccn2nc(-c3ccccc3)nc12	NIH3T3 tox inconclusive, FLuc inh 39.8µM, GPT2 inhibitor inconclusive, HEK cytotox inconclusive
COc1ccc(Nc2ccnc(N3CCC(N[S+](=O)([O-])c4cccc(C(F)(F)F)c4)CC3)n2)cc1	NIH3T3 tox 17.8µM, HEK cytotox 22.4µM (no result: FLuc inh, NPR1 antag)
COc1ccc(C(=O)N2CCC(c3nn(C)c(=O)n3-c3ccccc3)CC2)cc1	none (no result: FLuc inh, NPR1 antag)
COc1ccc(Nc2ccc3c(n2)CN(Cc2ccc(F)cc2)C(=O)CO3)cn1	NIH3T3 tox inconclusive, HEK cytotox 89.1µM
O=C(c1ccncc1)N1CC[C@](O)(c2ccccc2)[C@H](N2CCCC2)C1	NIH3T3 tox inconclusive, GPT2 inhibitor inconclusive
COC(=O)[C@@H]1Cc2ncn(C(C)C)c2CN1C(=O)c1ccccc1	none
CC(C)(C)C(=O)NCCNC(=O)c1cccc(-c2ccc(C(F)(F)F)cc2)c1	NIH3T3 tox 45µM, HEK cytotox 25µM (no result: FLuc inh, NPR1 antag)
O=C(Nc1cccc(Cl)c1)c1cc(-c2ccc[nH]2)n[nH]1	FLuc inh 1.6µM, NPR1 antag inconclusive
CN(Cc1cc(C[C@@H]2C[C@H](NCc3ncc[nH]3)C2(C)C)no1)c1ccccc1	NIH3T3 tox 100µM, FLuc inh inconclusive, HEK cytotox 63µM
Cc1noc(C)c1-c1cc2cc(C(C)C)oc2c(NC(C)C)n1	NIH3T3 tox 79.4µM, HEK cytotox 89.1µM
COCC(=O)N1CCC2(CC1)NCCc1c2[nH]c2ccccc12	none
Cc1cn2nc(C(=O)NCc3ccccc3F)cc2c(N(C)Cc2ccccc2)n1	NIH3T3 tox inconclusive, HEK cytotox inconclusive
O=C(NCc1ccccc1)C1CN(c2ccnc3ccnn23)C1	NIH3T3 tox inconclusive, HEK cytotox inconclusive (no result: FLuc inh, NPR1 antag)
O=C(Nc1ccccc1)N1Cc2[nH]cnc2C[C@H]1c1nc(-c2ccc(Cl)cc2)no1	NIH3T3 tox inconclusive, FLuc inh 45µM, HEK cytotox 100µM, NPR1 antag inconclusive
O=C(NCc1ccc2c(c1)OCO2)c1cnc2c(c1)N(Cc1ccccc1)CCC2	NIH3T3 tox 50µM, HEK cytotox inconclusive
Cc1cc(=O)n(CC(=O)Nc2ccc(C)c(Cl)c2)c(N2CCC(C)CC2)n1	NIH3T3 tox inconclusive, HEK cytotox 31.6µM, NPR1 antag inconclusive
O=C(Cc1cccnc1)N1CCCC(c2ccccc2)(c2ccccc2)C1	HEK cytotox 45µM

Screening results from PubChem.
